Out of some 340,000 compounds screened, about 5,100 (1.5%) were called active. The list comes from a sample in which actives are over-represented; it also holds similar structures and randomly drawn compounds. A number with no mark means an inactive call.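 How the source made its calls: active means mean Tm shift, scaled 0 neutral to 100 positive control, at about 1.3% or above, every replicate too (limit read from the data); inconclusive means no clear call, values can overlap the other calls; inactive means the rest.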
Target: Fibroblast growth factor 22 (Homo sapiens) (UniProt Q9HCT0)
Sequence (Q9HCT0 whole entry, looked up): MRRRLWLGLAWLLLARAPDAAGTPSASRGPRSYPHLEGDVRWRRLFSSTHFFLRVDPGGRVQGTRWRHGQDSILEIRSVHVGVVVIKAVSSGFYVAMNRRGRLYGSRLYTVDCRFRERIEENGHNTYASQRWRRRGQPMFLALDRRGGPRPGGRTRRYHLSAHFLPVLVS
Experiment: FGF22 ligand-induced thermal stabilization – biophysical, thermal shift, single point, FGF22 synaptogenesis inhibitor project, primary screen (AID 651658)
Conditions: recombinant FGF22 thermal shift, SYPRO orange fluorescence; at 9.99 µM; active compounds read high; percent of sucrose octasulfate shift, DMSO zero

Structure (SMILES) | activity (Tm shift, normalised)
COc1ccc(S(=O)(=O)Nc2ccc3c(c2)C(=O)N([C@@H](C)CO)C[C@H](C)[C@@H](CN(C)C(=O)Nc2ccc4c(c2)OCO4)OCCCC[C@@H](C)O3)cc1 | 0.801%
COc1cc(/C=C(\C#N)c2nc3ccccc3[nH]2)ccc1O | 2.24% (active)
COc1ccc(NC(=O)Nc2cccc3c2O[C@H](CN(C)S(=O)(=O)c2cn(C)cn2)[C@H](C)CN([C@@H](C)CO)C3=O)cc1 | -0.085%
C[C@@H]1CN([C@H](C)CO)C(=O)c2cc(NC(=O)C3CCCCC3)ccc2O[C@H]1CN(C)C(=O)Nc1ccccc1 | -0.036%
CCS(=O)(=O)N1Cc2cc(C(=O)N(C)C)nc(-c3cccc(-c4ccc(C#N)cc4)c3)c2[C@H]1CCO | -0.41%
Oc1ccc(-c2nnc(Nc3ccccc3)c3ccccc23)cc1 | 0.298%
COC(=O)c1cccc(N(CC(=O)NCC2CCCO2)C(=O)CCC(=O)Nc2cc(C)on2)c1 (stereo not given) | 43% (active)
C[C@H](CO)N1C[C@H](C)[C@@H](CN(C)C(=O)C2CCCCC2)Oc2cc(C3=CCCC3)ccc2S1(=O)=O | 0.195%
Cc1ccc(CN2CCN(/N=C/c3cccnc3)CC2)c(C)c1 | 0.311%
C[C@@H]1CN([C@H](C)CO)S(=O)(=O)c2ccc(-c3ccncc3)cc2O[C@@H]1CN(C)C(=O)Nc1ccc(C(F)(F)F)cc1 | 1.48% (active)
COc1ccc(CCNC(=O)c2c(C)nn(-c3ccccc3)c2Cl)cc1 | 0.155%
O=C(C[C@H]1C[C@H]2c3cc(NC(=O)Nc4ccc(F)cc4)ccc3O[C@H]2[C@H](CO)O1)NCC1CC1 | 0.011%
O=C(C[C@@H]1CC[C@@H]2[C@H](COC[C@@H](O)CN2Cc2ccccc2)O1)NCCc1ccccc1 | -0.247%
O=C1CC(c2ccccc2)C(=O)N2C(=O)CC(c3ccccc3)C(=O)N12 (stereo not given) | -0.169%
O=C(CCC(=O)c1cccs1)Nc1nc2ccccc2s1 | 0.414%
CO[C@@H]1CN(C)C(=O)c2ccc(NS(C)(=O)=O)cc2OC[C@H](C)N(C(=O)C2CC2)C[C@H]1C | -0.096%
Cc1ccc(S(=O)(=O)c2nc(-c3cccs3)oc2NCc2cccnc2)cc1 | 0.137%
O=C(Cc1ccc(Cl)cc1)NC1CCS(=O)(=O)C1 (stereo not given) | -0.305%
CCCC#Cc1cnc2c(c1)C(=O)N([C@H](C)CO)C[C@H](C)[C@H](CN(C)C(=O)c1cnccn1)O2 | -0.197%
CC(=O)Cc1nsc(NC(=O)c2ccc(Cl)cc2Cl)n1 | 44.2% (active)

Reference: PubChem BioAssay AID651658 (Broad Institute, 2012)
